{
  "source": "PubChem BioAssay (Tox21)",
  "note": "Inconclusive results are not listed. A call without a number means that no potency is given here. A number with no mark means an inactive call. The source made the active and inactive calls. Calls come from the whole dose curve; as a rule, active = well fitted cell-killing curve with a large enough effect in the repeat runs; inconclusive = weak or mixed curves; inactive = flat fitted curve, though single readings scatter.",
  "data": [
    {"test": "qHTS assay to identify small molecule antagonists of the estrogen related receptor (ERR) signaling pathway from Tox21 library - cell viability counter screen (AID 1224834); note: nearly all actives have a fitted effect of over 30% in size; note: potency is the fitted concentration of half-maximal effect", "conditions": "ERR reporter cells viability, CellTiter-Fluor, 17.5 h; series mostly up to 92.4 µM", "source_text": "National Center for Advancing Translational Sciences [NCATS]\nNIH Chemical Genomics Center [NCGC]\nU.S. Environmental Protection Agency [EPA]\nNational Institutes of Environmental Health Sciences [NIEHS]\nNational Toxicology Program [NTP]\nU.S. Food and Drug Administration [FDA]\nEstrogen related receptors (ERRs), the first orphan nuclear receptors discovered, play an important role in the control of cellular energy metabolism. ERRs are required for high-energy production in response to the environmental challenges. ERR-alpha was also identified as an adverse marker for breast cancer progression; ERR-alpha-positive tumors have a poor prognosis. To screen and to identify environmental compounds that perturb the ERR signaling pathways could provide valuable information for potential therapeutic or preventive measures in the treatment of metabolic disease. To differentiate true ERR antagonists or agonist from cytotoxic substances, the assay is multiplexed with cell viability assay.\nTox21 Assay Protocol Summary:\nThe ERR cells were dispensed at 2,000 cells/5 ul/well in 1536-well white plates using a Multidrop dispenser. After the assay plates were incubated at a 37 C/5% CO2 incubator for 6 hours, 23 nL of compounds dissolved in DMSO, positive and negative controls or DMSO only was transferred to the assay plate by a pin tool. The plates were incubated at 37 C for 17.5 hours. 1 ul/well of CellTiter-Fluor reagent was added into the assay plates using a Flying Reagent Dispenser. After 30-minute incubation at 37 C/5% CO2, the fluorescence intensity in the plates was measured using a ViewLux plate reader.", "values": [
      {"compound": "NC(Cc1c[nH]c2ccccc12)C(=O)O", "note": "(stereo not given)", "Potency": "inactive"},
      {"compound": "C=CCOc1cc(Cl)ccc1C(=O)NCCN(CC)CC", "Potency": "inactive"},
      {"compound": "O=C(O)c1ccc(OCCN2CCCCC2)cc1", "Potency": "inactive"},
      {"compound": "CCOC(=O)OCC/C(SC(=O)OCC)=C(\\C)N(C=O)Cc1cnc(C)nc1N", "Potency": "inactive"},
      {"compound": "O=C(CN1CCN(Cc2ccc3c(c2)OCO3)CC1)N1c2ccccc2Sc2ccccc21", "Potency": "inactive"},
      {"compound": "C1=C\\CC/C=C\\CC/1", "Potency": "inactive"},
      {"compound": "Cc1ccccc1C(=O)N1CC/C(=N\\OS(=O)(=O)O)c2ccc(Cl)cc21", "Potency": "inactive"},
      {"compound": "C=C(C)C(=O)OC1CC(C)CC(C)(C)C1", "note": "(stereo not given)", "Potency": "inactive"},
      {"compound": "NC(=O)NC(=O)Cc1ccccc1", "Potency": "inactive"},
      {"compound": "CCS(=O)(=O)CCn1c([N+](=O)[O-])cnc1C", "Potency": "inactive"},
      {"compound": "CC1=NN(c2ccc(S(=O)(=O)O)cc2)C(=O)C1N=Nc1ccccc1", "note": "(stereo not given)", "Potency": "54.5 µM (active)"},
      {"compound": "Cc1nc(C)nc(N2C[C@@H](C)N(c3ccnc([C@@H](C)O)n3)[C@@H](C)C2)n1", "Potency": "inactive"},
      {"compound": "CC(=O)c1ccc(OCC(=O)N2CCCCC2)cc1", "Potency": "inactive"},
      {"compound": "CCCCCCCCC(=O)OCC", "Potency": "inactive"},
      {"compound": "O=C(O)c1ccccc1C(=O)OCc1ccccc1", "Potency": "inactive"},
      {"compound": "CCCO", "Potency": "inactive"},
      {"compound": "CCCCCCCCCCCCCCCCI", "viability change, negative = cytotoxic": "1.65% [at 19 µM]"},
      {"compound": "OC(CCN1CCCCC1)(c1ccccc1)c1ccccc1", "Potency": "inactive"},
      {"compound": "CC(=O)OC(C(=O)c1ccccc1)c1ccccc1", "note": "(stereo not given)", "Potency": "inactive"},
      {"compound": "Cc1ccc(C(=O)C(=O)O)cc1C", "Potency": "inactive"},
      {"compound": "CO[Si](CCCCl)(OC)OC", "Potency": "inactive"},
      {"compound": "Cc1cccc(Nc2ccncc2S(=O)(=O)NC(=O)NC(C)C)c1", "Potency": "inactive"},
      {"compound": "COCC(=O)Nc1c(I)c(C(=O)NCC(O)CO)c(I)c(C(=O)N(C)CC(O)CO)c1I", "note": "(stereo not given)", "Potency": "inactive"},
      {"compound": "CCCCC[Si](OCC)(OCC)OCC", "Potency": "inactive"},
      {"compound": "NS(=O)(=O)c1cc2c(cc1Cl)NC(C(Cl)Cl)NS2(=O)=O", "note": "(stereo not given)", "Potency": "inactive"},
      {"compound": "Cc1ccccc1OCC1CO1", "note": "(stereo not given)", "Potency": "inactive"},
      {"compound": "c1ccc(CNc2ncnc3nc[nH]c23)cc1", "Potency": "inactive"},
      {"compound": "COC(OC)C(C)c1ccccc1", "note": "(stereo not given)", "Potency": "inactive"},
      {"compound": "O=C1CC[C@H](C(=O)N2CCCCC2)N1", "Potency": "inactive"},
      {"compound": "O=CO", "viability change, negative = cytotoxic": "-0.634% [at 8.39 µM]"},
      {"compound": "Cc1cc(C)cc([N+](=O)[O-])c1", "Potency": "inactive"},
      {"compound": "CCOC(=O)C(C)(C)C", "Potency": "inactive"},
      {"compound": "CCCCCCCCCOCC1CO1", "note": "(stereo not given)", "Potency": "inactive"},
      {"compound": "FC(F)(F)/C(=N\\OCC1OCCO1)c1ccc(Cl)cc1", "Potency": "inactive"},
      {"compound": "CCCCCCCCCCC", "Potency": "inactive"},
      {"compound": "CC(=O)N1CCN(c2ccc(O)cc2)CC1", "Potency": "inactive"},
      {"compound": "Nc1cc(S(=O)(=O)O)ccc1S(=O)(=O)O", "Potency": "inactive"},
      {"compound": "Cc1cc(O)c2c(c1)C(=O)c1cccc(O)c1C2=O", "Potency": "inactive"},
      {"compound": "CCOC(=O)CC#N", "Potency": "inactive"},
      {"compound": "O=S(=O)(O)CCO", "Potency": "inactive"}
    ]}
  ]
}
